Hits are enriched below; roughly 3.6% of the tested compounds scored in any of these assays.
mHTT-CaM PPI inh = mutant huntingtin-calmodulin interaction inhibitors – biochemical, AlphaScreen, primary screen | inhibition, % at 15 µM | AlphaScreen His-mHTT/GST-CaM binding, luminescence | P42858 | 190,000 compounds, 3.6% hits
Pf apPOL block = Pf-apPOL inhibitors, biochemical, fluorescence; Plasmodium falciparum apicoplast DNA polymerase (apPOL); Recombinant Pf-apPOL, molecular beacon fluorescence, 1.5 h; inhibition, % at 10 µM; 210,000 compounds, 0.25% hits; AID 1794808, 2022
Numbers stand for hits; - = inactive; . = no result shown. Cut-off read from the data, not from the text of the source: active = inhibition above about 50%; inactive = the rest.

SMILES	mHTT-CaM PPI inh	Pf apPOL block
O=S(=O)(Nc1cc(Cl)cc(Cl)c1)c1ccc(Cl)cc1	-	.
COCCNC(=O)c1ccc(C(C)C)cc1	-	67
O=C1CC(N2CCOCC2)C(=O)N1c1ccccc1 (stereo not drawn)	.	-
COc1ccc(NC(=O)CN(C)S(=O)(=O)c2ccc(Br)s2)c(OC)c1	-	-
COc1ccc(OC)c(S(=O)(=O)N(C)CC2(C)CCOCC2)c1	-	-
CC(C)c1nc2c(c(=O)n1CC(=O)Nc1ccccc1F)CCN(Cc1ccccc1)C2	-	-
CCc1ccc(-n2c(SCC(=O)Nc3ccc(OC)cc3OC)nc3[nH]ncc3c2=O)cc1	68.0	-
CCCCCC[n+]1ccccc1C=Cc1cccs1	.	-
COCc1c(C(=O)O)nnn1-c1ccc(C)cc1F	-	-
Oc1ccc(O)c2c1C1c3ccccc3C2c2ccccc21	-	-
Cc1ccc(Cl)cc1N1CCN(CC(O)COc2ccccc2[N+](=O)[O-])CC1 (stereo not drawn)	90.8	-
COc1ccc2c(c1)C(c1ccc3c(c1)OCO3)CC(=O)O2 (stereo not drawn)	-	-
Cc1cc(C)cc(NC(=O)Cc2nc(-c3ccccc3)n[nH]2)c1	-	-
Cc1ccc(C(=O)N2CCC(CCNS(=O)(=O)c3ccc(F)cc3)CC2)cc1	53.2	-
CC(O)(CNC(=O)c1cnc2ccccc2n1)c1ccccc1 (stereo not drawn)	-	-
O=C(CN1CCCC1)N1N=C(c2ccccc2)CC1c1ccc2c(c1)OCO2 (stereo not drawn)	99.2	-
O=C(CSC1CC(=O)N(c2ccc(Cl)cc2)C1=O)Nc1ccc(Cl)c(Cl)c1 (stereo not drawn)	-	-
CCC(=O)N(C)CC(=O)N1N=C(c2ccc(F)cc2)CC1c1ccc(F)cc1 (stereo not drawn)	66	-
O=C(NCc1ccccn1)c1cc(S(=O)(=O)N2CCC3(CC2)OCCO3)ccc1F	-	-
Cc1ccc(C(O)C#CC(O)(c2ccccc2)c2ccccc2)o1 (stereo not drawn)	57.5	-
O=C(c1ccc(F)cc1F)N1CCc2nc(-c3ccc(F)cc3)ncc2C1	-	-
CN(C(=O)Cc1c[nH]c2ccccc12)C(C(=O)Nc1ccc2c(c1)OCO2)c1ccccc1 (stereo not drawn)	88.0	-
O=C(Nc1cccc(F)c1)N1CCCC2(C1)Nc1cccnc1NC2=NCc1ccccc1 (stereo not drawn)	64.0	-
N#CCc1nc(-c2ccccn2)n[nH]1	.	-
COc1ccc(C2CC(c3ccc(C)cc3)Nc3ncnn32)c(OC)c1OC (stereo not drawn)	-	-
SMILES	mHTT-CaM PPI inh	Pf apPOL block
O=c1nc(/C=C/c2cccn2-c2ccc([N+](=O)[O-])cc2)cc(C(F)(F)F)[nH]1	-	-
Cc1ccccc1OCC(=O)NC1CCCCCC1	-	-
Cc1ccc(C(=O)N2CCN(S(=O)(=O)c3ccccc3)C2c2ccc(N(C)C)cc2)cc1 (stereo not drawn)	53	-
O=C(Nc1ccc(I)cc1Cl)c1ccco1	-	-
Cc1cc(OCC(=O)NC(C)C)ccc1Cl	90.5	-
Cc1ccc(S(=O)(=O)N=C2C=C(N3CCOCC3)C(=O)c3ccccc32)cc1	84	-
CCC(C)C1N=C2c3ccccc3N=C(SCC(=O)Nc3cccc(OC)c3)N2C1=O (stereo not drawn)	-	-
Cc1nnc(NC(=O)c2ccc(S(=O)(=O)NCc3ccc4c(c3)OCO4)o2)s1	100	-
COc1cccc(-n2c(=O)c3c(C)c(C(=O)N(C)C)sc3n(Cc3ccccc3C#N)c2=O)c1	-	-
O=C(NCCc1c[nH]c2ccccc12)c1cc2nc(-c3ccco3)cc(C(F)(F)Cl)n2n1	76.0	-
O=C(Nc1ccc(F)cc1)c1oc(=O)c2ccccc2c1-c1ccccc1	-	-
O=S(=O)(c1ccc(-c2csc(=Nc3ccccc3)n2CCO)cc1)N1CCCCC1	-	-
CCNC(=O)CN(c1ccccc1)S(=O)(=O)c1ccc(OC)cc1	-	-
O=C(c1ccc(Cl)cc1)c1cn[nH]c1-c1ccccc1O	95	-
O=C1CCCc2oc3c(Cl)cc(NS(=O)(=O)c4ccc(Cl)cc4)cc3c21	-	-
COc1ccc(-c2nnc(NC(=O)c3ccc(OC)c(OC)c3)o2)cc1	50	-
Cn1c(=O)n(C)c2cc(N=Cc3ccc(Br)c([N+](=O)[O-])c3)ccc21	-	-
NS(=O)(=O)c1ccc(NS(=O)(=O)c2ccc(NC(=O)Nc3ccccc3)cc2)cc1	96	-
COc1ccc(C(=O)N2CC3CC(NC(=O)c4cccs4)C2C3)c(C)c1 (stereo not drawn)	-	-
CC(=O)Nc1ccc(Nc2nc(-c3ccc(Cl)cc3)cs2)cc1	76	-
N#Cc1cnc2ccc(F)cc2c1N1CCC(C(=O)N2CCOCC2)CC1	-	-
O=C(Nc1cnc(N2CCOCC2)nc1)c1ccc(F)c(F)c1	-	-
CCN(CC)c1ccc(/C=C2\C(=O)c3ccc(C(=O)O)cc3C2=O)cc1	62	-
CCOc1ccc(N2C=C(C#N)S(=O)(=O)c3ccccc32)cc1	-	-
CC1(C)CC(=O)C2=C(C1)N(c1ccccc1)C(N)=C(C#N)C2c1ccc(Br)s1 (stereo not drawn)	89.0	-
SMILES	mHTT-CaM PPI inh	Pf apPOL block
O=C1CCCC(=O)N1c1ccc(N2CCc3ccccc3C2)c([N+](=O)[O-])c1	-	-
COc1ccccc1N1CCN(C(=O)c2ccncc2)CC1	-	-
O=C1CCC(=O)N1c1ccc(Nc2ccc3c(c2)CCC3)c([N+](=O)[O-])c1	74	-
O=C(Cc1cccs1)NCC1CCN(Cc2ccccc2)CC1	-	-
COc1ccc(NS(=O)(=O)c2ccc(NS(=O)(=O)c3ccc(NC(C)=O)cc3)cc2)cc1	-	-
O=C1CC(CNS(=O)(=O)c2cccc(C(F)(F)F)c2)CN1c1ccc(Cl)cc1 (stereo not drawn)	-	-
COc1cccc(C(=O)NCc2[nH]nc3ccccc23)c1	52	-
COc1cccc(CCC(=O)N2CCCC2c2nc(-c3cccc(Cl)c3)no2)c1 (stereo not drawn)	-	-
CCC(=O)N1CCc2sc(S(=O)(=O)Nc3ccccc3CC)cc2C1	-	-
COc1ccccc1[C@H]1C(c2ccccc2)=NN(c2ccccc2)[C@@H]1CO	-	-
CN(C)Cc1c(O)ccc2c1OC(=Cc1ccc(Cl)cc1)C2=O	-	-
COc1c(C(=O)N2CCOCC2)sc2ccc(F)cc12	-	-
Oc1ccc(I)cc1C=Nc1ccc(N2CCOCC2)cc1	-	-
CC(C)NC(=O)c1ccc(OCC2CCCN(C(=O)c3ccc(F)cc3)C2)cc1 (stereo not drawn)	-	-
COc1ccc(-c2csc(=Nc3ccc(F)cc3)n2CCO)cc1F	53	-
COc1ccc(-c2csc(=Nc3ccccc3)n2CCO)cc1	-	-
COc1ccc(-c2nc(NCc3ccc(F)cc3)c3ccccc3n2)cc1OC	87.0	-
O=C(NCc1cccc(Cl)c1)c1cccn2c(=O)c3ccc(Cl)cc3nc12	-	-
